The supplement of paper PMC11732987, “Enantioselective OTUD7B fragment discovery through chemoproteomics screening and high-throughput optimisation” (Communications Chemistry, 2025)

Columns and labels:
Assay in all cases: log2 ratio of Biotin-Ahx-Ub-VS probe labelling (fragment/DMSO); higher = less target engagement (more negative = stronger competition), active = hit call of the paper (q ≤ 0.05, log2 ratio ≤ -1)
Details in all cases: compound concentration: 200 uM; treatment time: 3 h
USP42 = molecular target: T1, USP42 (UniProt Q9H9J4)
T1 sequence (whole entry): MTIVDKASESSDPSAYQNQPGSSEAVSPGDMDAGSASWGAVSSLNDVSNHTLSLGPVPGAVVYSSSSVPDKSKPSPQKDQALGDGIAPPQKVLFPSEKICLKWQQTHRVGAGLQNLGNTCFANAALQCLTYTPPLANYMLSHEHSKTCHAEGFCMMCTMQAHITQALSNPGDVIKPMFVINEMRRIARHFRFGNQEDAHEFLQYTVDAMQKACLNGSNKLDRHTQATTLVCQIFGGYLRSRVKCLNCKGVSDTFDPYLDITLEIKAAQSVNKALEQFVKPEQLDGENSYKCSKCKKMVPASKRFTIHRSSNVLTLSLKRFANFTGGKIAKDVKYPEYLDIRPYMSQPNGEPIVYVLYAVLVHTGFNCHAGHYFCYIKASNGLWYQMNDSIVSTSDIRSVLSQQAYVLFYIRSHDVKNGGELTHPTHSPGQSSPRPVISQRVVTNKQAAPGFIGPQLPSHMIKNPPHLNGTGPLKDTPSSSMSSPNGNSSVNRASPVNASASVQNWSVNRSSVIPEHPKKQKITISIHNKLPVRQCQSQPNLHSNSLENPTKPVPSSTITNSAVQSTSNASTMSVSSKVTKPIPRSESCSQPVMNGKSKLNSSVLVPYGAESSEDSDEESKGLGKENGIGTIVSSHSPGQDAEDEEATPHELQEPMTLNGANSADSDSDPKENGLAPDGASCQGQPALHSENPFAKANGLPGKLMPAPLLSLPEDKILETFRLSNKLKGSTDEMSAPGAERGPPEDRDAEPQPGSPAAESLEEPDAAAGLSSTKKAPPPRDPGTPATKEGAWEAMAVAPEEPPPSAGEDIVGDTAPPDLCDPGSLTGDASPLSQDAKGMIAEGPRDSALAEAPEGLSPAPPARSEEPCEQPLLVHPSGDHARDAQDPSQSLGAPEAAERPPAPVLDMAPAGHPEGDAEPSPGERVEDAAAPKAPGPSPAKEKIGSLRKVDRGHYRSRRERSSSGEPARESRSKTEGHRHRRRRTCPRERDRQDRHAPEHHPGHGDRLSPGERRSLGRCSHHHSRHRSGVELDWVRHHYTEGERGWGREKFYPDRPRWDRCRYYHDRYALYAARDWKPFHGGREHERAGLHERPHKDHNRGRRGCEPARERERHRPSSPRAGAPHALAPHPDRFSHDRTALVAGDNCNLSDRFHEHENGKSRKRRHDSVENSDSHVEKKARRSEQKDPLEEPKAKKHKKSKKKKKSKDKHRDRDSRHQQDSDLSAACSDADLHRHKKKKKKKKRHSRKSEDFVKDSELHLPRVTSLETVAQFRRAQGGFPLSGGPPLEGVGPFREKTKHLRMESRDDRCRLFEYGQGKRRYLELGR
How it was run: (§1)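 The table lists average log2 ratios of fragment over vehicle, from an unpaired t-test on global-median-normalised Spectronaut label-free quantities. Proteins with ≥2 unique peptides were used. Samples were HEK293T lysate (495 µg) treated in triplicate with fragment at 200 µM or vehicle for 3 h, then with Biotin-Ahx-Ub-VS (0.5 µM final) for 1 h, with labelled DUBs NeutrAvidin-enriched and run by diaPASEF LC-MS/MS.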

USP46 = USP46 (UniProt P62068)
How it was run: as §1

USP47 = molecular target: T2, USP47 (UniProt Q96K76)
T2 sequence (whole entry): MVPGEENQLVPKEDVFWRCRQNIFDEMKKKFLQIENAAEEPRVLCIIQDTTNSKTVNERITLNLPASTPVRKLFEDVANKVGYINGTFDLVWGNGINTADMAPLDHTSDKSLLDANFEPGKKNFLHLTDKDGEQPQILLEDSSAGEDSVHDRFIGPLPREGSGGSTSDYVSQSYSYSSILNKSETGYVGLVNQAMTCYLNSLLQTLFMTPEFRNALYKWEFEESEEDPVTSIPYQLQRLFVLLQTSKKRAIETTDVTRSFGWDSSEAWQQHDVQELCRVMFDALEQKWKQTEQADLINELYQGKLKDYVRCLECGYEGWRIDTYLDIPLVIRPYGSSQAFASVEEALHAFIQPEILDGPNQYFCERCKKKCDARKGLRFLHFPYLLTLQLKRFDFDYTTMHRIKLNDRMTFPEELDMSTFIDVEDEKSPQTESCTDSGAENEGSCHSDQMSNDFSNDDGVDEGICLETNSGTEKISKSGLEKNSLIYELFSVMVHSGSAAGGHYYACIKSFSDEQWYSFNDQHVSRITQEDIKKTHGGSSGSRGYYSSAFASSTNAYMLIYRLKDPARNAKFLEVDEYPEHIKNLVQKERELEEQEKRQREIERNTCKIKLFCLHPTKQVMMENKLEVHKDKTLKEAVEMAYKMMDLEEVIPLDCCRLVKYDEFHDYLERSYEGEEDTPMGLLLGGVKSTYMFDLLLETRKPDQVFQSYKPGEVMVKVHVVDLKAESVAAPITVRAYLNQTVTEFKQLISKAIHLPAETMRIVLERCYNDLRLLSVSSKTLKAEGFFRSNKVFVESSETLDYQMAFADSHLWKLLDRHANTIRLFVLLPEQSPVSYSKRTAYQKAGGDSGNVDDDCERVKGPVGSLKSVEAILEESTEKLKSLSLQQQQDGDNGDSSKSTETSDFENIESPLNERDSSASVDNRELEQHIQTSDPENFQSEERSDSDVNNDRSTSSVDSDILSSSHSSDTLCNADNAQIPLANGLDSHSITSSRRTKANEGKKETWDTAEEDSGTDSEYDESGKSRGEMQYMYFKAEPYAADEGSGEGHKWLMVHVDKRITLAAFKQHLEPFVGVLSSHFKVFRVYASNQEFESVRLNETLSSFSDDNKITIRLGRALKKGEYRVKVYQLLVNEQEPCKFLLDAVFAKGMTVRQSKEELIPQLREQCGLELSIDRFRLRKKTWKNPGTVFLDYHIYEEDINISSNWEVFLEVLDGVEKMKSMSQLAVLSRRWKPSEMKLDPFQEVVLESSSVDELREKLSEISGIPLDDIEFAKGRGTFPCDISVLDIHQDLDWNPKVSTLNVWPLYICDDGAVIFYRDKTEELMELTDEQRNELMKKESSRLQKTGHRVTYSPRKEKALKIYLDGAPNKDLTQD
How it was run: as §1

USP48 = molecular target: T3, USP48 (UniProt Q86UV5)
T3 sequence (whole entry): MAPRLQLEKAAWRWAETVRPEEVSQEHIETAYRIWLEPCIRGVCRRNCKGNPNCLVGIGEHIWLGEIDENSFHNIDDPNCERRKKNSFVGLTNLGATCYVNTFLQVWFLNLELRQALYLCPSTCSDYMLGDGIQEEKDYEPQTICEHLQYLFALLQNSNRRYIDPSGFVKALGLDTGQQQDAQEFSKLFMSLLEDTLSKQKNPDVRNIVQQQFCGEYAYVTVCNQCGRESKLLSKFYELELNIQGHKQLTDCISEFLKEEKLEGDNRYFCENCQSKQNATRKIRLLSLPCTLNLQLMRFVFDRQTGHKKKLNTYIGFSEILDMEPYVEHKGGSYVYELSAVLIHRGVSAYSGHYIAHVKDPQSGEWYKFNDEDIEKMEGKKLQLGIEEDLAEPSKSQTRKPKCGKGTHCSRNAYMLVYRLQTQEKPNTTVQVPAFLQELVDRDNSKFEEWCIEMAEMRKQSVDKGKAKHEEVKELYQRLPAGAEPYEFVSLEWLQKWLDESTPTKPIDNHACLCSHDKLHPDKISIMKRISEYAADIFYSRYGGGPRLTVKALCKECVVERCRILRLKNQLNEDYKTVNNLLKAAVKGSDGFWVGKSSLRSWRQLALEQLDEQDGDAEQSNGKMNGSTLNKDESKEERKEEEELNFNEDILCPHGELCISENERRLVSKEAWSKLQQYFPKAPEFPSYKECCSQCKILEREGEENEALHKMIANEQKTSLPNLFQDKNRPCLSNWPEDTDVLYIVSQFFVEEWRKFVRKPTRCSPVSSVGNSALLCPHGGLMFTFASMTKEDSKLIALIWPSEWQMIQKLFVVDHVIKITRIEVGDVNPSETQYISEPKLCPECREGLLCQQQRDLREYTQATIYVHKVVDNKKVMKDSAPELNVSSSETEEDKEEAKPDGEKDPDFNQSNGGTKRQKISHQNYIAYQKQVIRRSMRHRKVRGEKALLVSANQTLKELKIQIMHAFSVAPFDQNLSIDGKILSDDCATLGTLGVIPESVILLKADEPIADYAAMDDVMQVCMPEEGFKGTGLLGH
How it was run: as §1

USP5 = molecular target: T4, USP5 (UniProt P45974)
T4 sequence (whole entry): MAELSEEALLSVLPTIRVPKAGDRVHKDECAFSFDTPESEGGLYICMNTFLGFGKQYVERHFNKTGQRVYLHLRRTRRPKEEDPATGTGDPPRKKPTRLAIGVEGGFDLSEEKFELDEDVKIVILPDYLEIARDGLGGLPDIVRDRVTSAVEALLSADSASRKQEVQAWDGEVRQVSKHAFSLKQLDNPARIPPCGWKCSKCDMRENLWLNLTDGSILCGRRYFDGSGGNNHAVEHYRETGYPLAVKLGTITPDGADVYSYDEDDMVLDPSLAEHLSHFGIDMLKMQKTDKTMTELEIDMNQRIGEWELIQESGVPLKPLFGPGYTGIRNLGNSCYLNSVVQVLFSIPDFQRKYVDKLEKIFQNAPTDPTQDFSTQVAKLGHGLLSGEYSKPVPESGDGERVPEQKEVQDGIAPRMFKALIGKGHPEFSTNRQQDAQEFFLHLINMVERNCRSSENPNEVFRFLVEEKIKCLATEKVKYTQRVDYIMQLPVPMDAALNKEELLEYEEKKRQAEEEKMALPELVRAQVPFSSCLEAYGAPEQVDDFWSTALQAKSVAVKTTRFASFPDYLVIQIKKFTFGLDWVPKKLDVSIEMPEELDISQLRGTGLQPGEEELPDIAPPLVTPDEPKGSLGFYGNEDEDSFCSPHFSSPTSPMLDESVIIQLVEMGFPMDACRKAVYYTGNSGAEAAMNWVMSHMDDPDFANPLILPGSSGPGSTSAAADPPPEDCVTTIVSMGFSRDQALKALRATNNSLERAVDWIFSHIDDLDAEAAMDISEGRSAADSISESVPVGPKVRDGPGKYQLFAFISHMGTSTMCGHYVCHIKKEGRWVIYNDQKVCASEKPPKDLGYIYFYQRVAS
How it was run: as §1

USP54 = USP54 (UniProt Q70EL1)
How it was run: as §1

USP7 = USP7 (UniProt Q93009)
How it was run: as §1

USP8 = molecular target: T5, USP8 (UniProt P40818)
T5 sequence (whole entry): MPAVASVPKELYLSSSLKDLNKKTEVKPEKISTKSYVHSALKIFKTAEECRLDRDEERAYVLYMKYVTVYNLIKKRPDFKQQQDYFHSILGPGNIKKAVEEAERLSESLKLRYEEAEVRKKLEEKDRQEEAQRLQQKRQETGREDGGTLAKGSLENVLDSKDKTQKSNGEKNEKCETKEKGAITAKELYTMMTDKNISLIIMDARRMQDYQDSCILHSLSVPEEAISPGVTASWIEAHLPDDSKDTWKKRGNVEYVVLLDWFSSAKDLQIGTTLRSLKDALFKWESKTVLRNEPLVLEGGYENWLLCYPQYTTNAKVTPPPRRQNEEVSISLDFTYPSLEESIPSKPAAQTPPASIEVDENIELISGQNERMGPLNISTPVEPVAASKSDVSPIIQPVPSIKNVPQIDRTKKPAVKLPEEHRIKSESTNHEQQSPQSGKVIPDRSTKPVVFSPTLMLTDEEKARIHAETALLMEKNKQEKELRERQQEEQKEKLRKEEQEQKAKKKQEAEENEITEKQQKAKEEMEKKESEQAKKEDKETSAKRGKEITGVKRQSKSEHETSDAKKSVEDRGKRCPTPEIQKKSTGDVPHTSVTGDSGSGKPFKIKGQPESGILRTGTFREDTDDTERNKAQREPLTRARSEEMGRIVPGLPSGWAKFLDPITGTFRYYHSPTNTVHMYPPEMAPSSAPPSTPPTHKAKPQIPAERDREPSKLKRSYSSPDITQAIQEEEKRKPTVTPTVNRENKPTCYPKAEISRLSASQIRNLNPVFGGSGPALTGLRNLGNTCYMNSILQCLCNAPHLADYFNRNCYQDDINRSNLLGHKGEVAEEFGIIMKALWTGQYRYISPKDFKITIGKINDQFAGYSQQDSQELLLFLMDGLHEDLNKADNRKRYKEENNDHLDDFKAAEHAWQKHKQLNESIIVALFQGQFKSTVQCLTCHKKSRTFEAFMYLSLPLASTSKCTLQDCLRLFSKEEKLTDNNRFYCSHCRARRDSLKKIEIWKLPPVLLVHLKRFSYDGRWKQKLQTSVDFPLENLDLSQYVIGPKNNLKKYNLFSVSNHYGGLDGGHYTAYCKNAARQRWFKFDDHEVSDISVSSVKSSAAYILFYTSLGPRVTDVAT
How it was run: as §1

USP9X = USP9X (UniProt Q93008)
How it was run: as §1

UniProt O00487 = molecular target: UniProt O00487
How it was run: as §1

Measured: log2 ratio of Biotin-Ahx-Ub-VS probe labelling

Chain of USP7 (Q93009 whole entry, looked up): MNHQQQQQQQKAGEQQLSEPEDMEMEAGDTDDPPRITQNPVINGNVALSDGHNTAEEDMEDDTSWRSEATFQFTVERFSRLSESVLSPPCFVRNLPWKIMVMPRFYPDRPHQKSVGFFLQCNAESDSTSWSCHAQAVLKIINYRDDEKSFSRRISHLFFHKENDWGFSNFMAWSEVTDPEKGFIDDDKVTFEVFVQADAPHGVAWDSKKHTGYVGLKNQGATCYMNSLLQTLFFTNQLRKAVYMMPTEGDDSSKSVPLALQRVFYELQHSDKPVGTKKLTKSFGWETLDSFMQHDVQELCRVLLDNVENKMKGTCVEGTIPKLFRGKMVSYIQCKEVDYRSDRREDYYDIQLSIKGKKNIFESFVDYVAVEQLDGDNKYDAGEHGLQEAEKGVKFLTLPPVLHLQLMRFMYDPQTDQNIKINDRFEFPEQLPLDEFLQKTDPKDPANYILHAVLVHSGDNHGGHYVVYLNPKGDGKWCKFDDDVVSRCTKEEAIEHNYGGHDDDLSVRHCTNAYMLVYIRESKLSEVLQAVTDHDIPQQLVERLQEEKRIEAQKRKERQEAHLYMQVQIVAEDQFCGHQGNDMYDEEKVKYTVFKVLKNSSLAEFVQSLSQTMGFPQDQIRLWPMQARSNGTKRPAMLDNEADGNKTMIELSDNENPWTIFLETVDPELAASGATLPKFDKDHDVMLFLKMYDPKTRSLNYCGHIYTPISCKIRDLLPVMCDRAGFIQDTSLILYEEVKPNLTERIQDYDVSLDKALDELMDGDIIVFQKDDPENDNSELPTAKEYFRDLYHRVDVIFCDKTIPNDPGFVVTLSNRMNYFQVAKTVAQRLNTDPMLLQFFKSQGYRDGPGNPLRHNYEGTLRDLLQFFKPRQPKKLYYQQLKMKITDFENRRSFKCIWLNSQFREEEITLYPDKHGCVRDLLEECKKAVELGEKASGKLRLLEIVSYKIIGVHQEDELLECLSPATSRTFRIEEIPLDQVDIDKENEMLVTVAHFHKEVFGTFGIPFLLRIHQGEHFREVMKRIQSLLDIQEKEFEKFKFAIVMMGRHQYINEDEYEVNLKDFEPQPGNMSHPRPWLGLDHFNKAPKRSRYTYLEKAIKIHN
Chain of USP54 (Q70EL1 whole entry): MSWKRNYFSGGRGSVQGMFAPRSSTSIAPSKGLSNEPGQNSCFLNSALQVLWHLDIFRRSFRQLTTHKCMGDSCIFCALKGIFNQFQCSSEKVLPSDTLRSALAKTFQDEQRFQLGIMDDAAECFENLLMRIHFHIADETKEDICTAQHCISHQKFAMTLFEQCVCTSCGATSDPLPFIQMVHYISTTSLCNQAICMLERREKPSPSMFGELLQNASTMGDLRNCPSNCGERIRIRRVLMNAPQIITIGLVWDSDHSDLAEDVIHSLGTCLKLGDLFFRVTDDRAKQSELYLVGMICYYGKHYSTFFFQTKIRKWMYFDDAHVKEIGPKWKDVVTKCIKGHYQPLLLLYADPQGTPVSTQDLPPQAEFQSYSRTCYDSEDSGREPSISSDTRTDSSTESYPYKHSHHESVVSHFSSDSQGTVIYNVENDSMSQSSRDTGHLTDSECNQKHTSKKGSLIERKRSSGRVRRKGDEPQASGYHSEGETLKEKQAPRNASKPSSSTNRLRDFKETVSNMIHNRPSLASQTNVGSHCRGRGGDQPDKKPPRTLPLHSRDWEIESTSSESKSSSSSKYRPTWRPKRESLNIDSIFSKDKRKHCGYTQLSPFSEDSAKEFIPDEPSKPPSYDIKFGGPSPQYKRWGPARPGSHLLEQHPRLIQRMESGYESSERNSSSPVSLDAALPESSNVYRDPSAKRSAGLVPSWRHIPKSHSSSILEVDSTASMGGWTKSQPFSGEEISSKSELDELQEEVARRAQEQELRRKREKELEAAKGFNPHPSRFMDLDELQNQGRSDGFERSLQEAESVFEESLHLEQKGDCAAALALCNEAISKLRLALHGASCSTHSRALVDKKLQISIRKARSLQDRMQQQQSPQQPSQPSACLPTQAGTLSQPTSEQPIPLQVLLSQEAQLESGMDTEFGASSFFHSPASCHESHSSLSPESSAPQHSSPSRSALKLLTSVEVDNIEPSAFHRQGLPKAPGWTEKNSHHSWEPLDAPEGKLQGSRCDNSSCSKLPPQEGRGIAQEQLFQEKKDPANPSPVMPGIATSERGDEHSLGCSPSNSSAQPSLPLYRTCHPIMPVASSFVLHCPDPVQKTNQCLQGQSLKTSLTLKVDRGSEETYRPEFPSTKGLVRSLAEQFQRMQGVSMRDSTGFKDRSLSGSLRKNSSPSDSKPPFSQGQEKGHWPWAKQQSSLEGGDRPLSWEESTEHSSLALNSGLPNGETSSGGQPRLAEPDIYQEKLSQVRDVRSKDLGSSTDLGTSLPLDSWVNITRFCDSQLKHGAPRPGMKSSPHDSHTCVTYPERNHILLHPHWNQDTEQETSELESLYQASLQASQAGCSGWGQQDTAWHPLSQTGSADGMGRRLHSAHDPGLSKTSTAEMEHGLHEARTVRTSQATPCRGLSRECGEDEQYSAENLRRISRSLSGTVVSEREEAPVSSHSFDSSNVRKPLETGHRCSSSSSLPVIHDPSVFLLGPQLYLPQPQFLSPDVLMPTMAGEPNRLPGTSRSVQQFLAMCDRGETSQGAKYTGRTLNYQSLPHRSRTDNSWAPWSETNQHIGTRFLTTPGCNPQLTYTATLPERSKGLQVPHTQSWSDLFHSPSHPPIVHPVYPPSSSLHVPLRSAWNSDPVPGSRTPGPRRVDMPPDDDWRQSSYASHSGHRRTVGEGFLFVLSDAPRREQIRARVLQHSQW
Chain of USP46 (P62068 whole entry): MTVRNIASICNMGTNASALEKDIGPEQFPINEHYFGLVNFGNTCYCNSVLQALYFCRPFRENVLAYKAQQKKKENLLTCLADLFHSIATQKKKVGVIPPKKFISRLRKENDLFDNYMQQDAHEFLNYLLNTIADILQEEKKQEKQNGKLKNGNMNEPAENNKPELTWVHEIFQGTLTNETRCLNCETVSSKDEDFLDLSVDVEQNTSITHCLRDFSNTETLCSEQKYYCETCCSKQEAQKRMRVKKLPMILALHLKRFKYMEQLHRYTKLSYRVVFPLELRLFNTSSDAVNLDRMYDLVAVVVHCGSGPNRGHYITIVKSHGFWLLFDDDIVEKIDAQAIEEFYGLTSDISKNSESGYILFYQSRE
Chain of UniProt O00487 (O00487 whole entry): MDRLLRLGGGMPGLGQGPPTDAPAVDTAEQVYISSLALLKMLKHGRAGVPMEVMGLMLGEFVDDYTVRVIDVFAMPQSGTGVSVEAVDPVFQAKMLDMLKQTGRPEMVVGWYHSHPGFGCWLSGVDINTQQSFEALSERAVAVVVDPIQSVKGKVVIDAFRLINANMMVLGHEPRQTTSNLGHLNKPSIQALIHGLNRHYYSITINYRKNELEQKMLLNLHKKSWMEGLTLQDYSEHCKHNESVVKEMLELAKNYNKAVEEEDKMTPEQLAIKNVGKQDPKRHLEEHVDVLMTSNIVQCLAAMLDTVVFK

CN(C)C(=O)c1ccc(CNC(=O)CCl)cc1
inactive: USP42 -0.0843 | USP46 0.181 | USP47 0.119 | USP48 0.0435 | USP5 0.373 | USP54 0.152 | USP7 0.103 | USP8 -0.341 | USP9X 0.002 | UniProt O00487 -0.101
